Each structure is given as a SMILES string. Activity calls are given as the source filed them. The call rests on the fitted dose curve.

The assay is described as follows: qHTS drug screen for cell cycle checkpoint inhibitors in PARPi-resistant BRCA-mutant ovarian cancer cell lines. (AID 1963452). The note with it: PEO1/OlaR viability, CellTiter-Glo luminescence, 96 h, stronger effect = lower value. From the text: Women's Malignancies Branch, Center for Cancer Research (CCR),
National Cancer Institute (NCI), National Institutes of Health (NIH), Bethesda, MD
Poly (ADP-ribose) polymerase inhibitors (PARPis) have changed the treatment paradigm in breast cancer gene (BRCA) - mutant high-grade serous ovarian carcinoma (HGSC). However, most patients eventually develop resistance to PARPis, highlighting an unmet need for improved therapeutic strategies. Using high-throughput drug screens, we identified ataxia telangiectasia and rad3-related protein/checkpoint kinase 1 (CHK1) pathway inhibitors as cytotoxic and further validated the activity of the CHK1 inhibitor (CHK1i) prexasertib in PARPi-sensitive and -resistant BRCA-mutant HGSC cells and xenograft mouse models. CHK1i monotherapy induced DNA damage, apoptosis, and tumor size reduction. We then conducted a phase 2 study (NCT02203513) of prexasertib in patients with BRCA-mutant HGSC. The treatment was well tolerated but yielded an objective response rate of 6% (1 of 17; one partial response) in patients with previous PARPi treatment. […] BRCA reversion mutation in previously PARPi-treated BRCA-mutant patients was not associated with resistance to CHK1i.
Among others, 1082 oncology drugs, both approved and investigational, were prioritized based on their status in clinical trial development. […] Drugs with average Z-AUC values less than -1.0 in all three cell lines were classified as "hits" resulting in 151 oncology drug hits. The screen also confirmed cross-resistance between olaparib and other PARPis (rucaparib, niraparib, and talazoparib) in PARPi-resistant PEO1/OlaR and PEO4.
[1] G. L. Lin, K. M. Wilson, M. Ceribelli, B. Z. Stanton, P. J. Woo, S. Kreimer, E. Y. Qin, X. Zhang, J. Lennon, S. Nagaraja, P. J. Morris, M. Quezada, S. M. Gillespie, D. Y. Duveau, A. M. Michalowski, P. Shinn, R. Guha, M. Ferrer, C. Klumpp-Thomas, S. Michael, C. McKnight, P. Minhas, Z. Itkin, E. H. Raabe, L. Chen, R. Ghanem, A. C. Geraghty, L. Ni, K. I. Andreasson, N. A. Vitanza, K. E.Warren, C. J. Thomas, M. Monje, Therapeutic strategies for diffuse midline glioma from high-throughput combination drug screening. Sci. Transl. Med. 11, (2019).
[2] T. M. Yamamoto, A. McMellen, Z. L. Watson, J. Aguilera, R. Ferguson, E. Nurmemmedov, T. Thakar, G. L. Moldovan, H. Kim, D. M. Cittelly, A. M. Joglar, E. P. Brennecke, H. Wilson, K. Behbakht, M. J. Sikora, B. G. Bitler, Activation of Wnt signaling promotes olaparib resistant ovarian cancer. Mol. Carcinog. 58, 1770 - 1782 (2019).
PROTOCOL TABLE (as described by Inglese J, Shamu CE and Guy RK. 2007)
SEQUENCE No. (e.g., 1, 2, 3, etc.); […] (e.g., Cells, Incubation, Reagent, etc.); VALUE; DESCRIPTION.
1; Compounds; 20nL; 1536-well white tissue culture-treated plates.
2; Cells; 5 uL; PEO1, PEO4, and PEO1/OlaR cells at 600 cells per well.
3; Incubation; 96 hr; 37C, 95% humidity, 5% CO2.
4; Reagent; 3 uL; CellTiter-Glo (Promega).
5; Incubation; 15 min; room temperature.
6; Detection; Luminescence, PHERAstar (BMG Labtech) plate reader.
NOTES (numbers refer to Sequence numbers above)
1. MIPE 5.0 compounds were acoustically dispensed by Echo Acoustic Liquid Handler (Beckman Coulter Life Sciences). Each compound was plated at an 11-point concentration range with 1:3 dilution. Bortezomib, a proteasome inhibitor (final concentration, 20 uM), was used as a positive.
2. PEO1, PEO4, and PEO1/OlaR were trypsinized and dispensed in 5 uLof growth medium using a Multidrop Combi dispenser at a density of 600 cells per well to allow compounds to be present during the exponential growth phase.
3. Plates were incubated for 96 hours at standard incubator conditions and covered by a stainless steel gasketed lid to prevent evaporation.
4. Three microliters of CellTiter-Glo (Promega) were added to each well.
5. Plates were incubated at room temperature for 15 min with a stainless-steel lid in place.
6. Luminescence readings were taken using PHERAstar (BMG Labtech). […]

The mark [1] stands for this setting: measured here: PEO1 parental Z-AUC.

Take `O=NN(CCCl)C(=O)NC1CCCCC1`: the Z-AUC was 0.23 (inactive). In addition, the Z-AUC under setting [1] was 1.4. Further, the Z-AUC (measured here: PEO4 Z-AUC) is 1.4.

Regarding `O=C(O)CCn1c2c(c3ccccc31)C[C@H](NS(=O)(=O)c1ccc(F)cc1)CC2`, the Z-AUC was 0.321 (inactive). Besides, the Z-AUC under setting [1] was found to be 0.0173. For the same compound, the Z-AUC (measured here: PEO4 Z-AUC) worked out at 0.558.

In the case of `CO[C@@]12[C@H](COC(N)=O)C3=C(C(=O)C(C)=C(N)C3=O)N1C[C@@H]1N[C@@H]12`, the Z-AUC was 0.952 (inactive). Besides, the Z-AUC under setting [1] came to 0.894. Further, for the setting “measured here: PEO4 Z-AUC”, the Z-AUC amounted to 1.04.

`Cn1c(=O)c2c(ncn2CC(O)CO)n(C)c1=O` (configuration not stated): the Z-AUC was 0.897 (inactive). Further, under setting [1], the Z-AUC is 0.956. For the same compound, the Z-AUC (measured here: PEO4 Z-AUC) was determined as 0.893.

Turning to `CCOCC(O)COc1ccc(NC(=O)CC[S+](C)C)cc1` (configuration not stated), the Z-AUC was 0.72 (inactive). Further, the Z-AUC under setting [1] turned out to be 0.893. In addition, the Z-AUC (measured here: PEO4 Z-AUC) was found to be 1.15.

As to `Nc1nc(F)nc2c1ncn2[C@@H]1O[C@H](CO)[C@@H](O)[C@@H]1O`, the Z-AUC was 0.0458 (inactive). The Z-AUC under setting [1] came out at 0.0902. The Z-AUC (measured here: PEO4 Z-AUC) turned out to be 0.704.

For `CCC(=O)O[C@]1(C(=O)SCF)[C@H](C)C[C@H]2[C@@H]3C[C@H](F)C4=CC(=O)C=C[C@]4(C)[C@@]3(F)[C@@H](O)C[C@@]21C`, the Z-AUC is -1.29 (inactive). In addition, the Z-AUC under setting [1] was -0.0288. The Z-AUC (measured here: PEO4 Z-AUC) was -0.807.

`CC1=CC(=O)c2ccccc2C1=O`: the Z-AUC is 0.899 (inactive). Under setting [1], the Z-AUC was 0.394. The Z-AUC (measured here: PEO4 Z-AUC) was determined as 0.252.

As to `CC(C(=O)O)c1ccc2c(c1)CC(=O)c1ccccc1S2` (configuration not stated), the Z-AUC was 1.18 (inactive). Further, under setting [1], the Z-AUC amounted to 0.703. Further, the Z-AUC (measured here: PEO4 Z-AUC) is 0.789.

`CCn1cc(C(=O)O)c(=O)c2cc(F)c(N3CCNCC3)cc21`: the Z-AUC is 0.488 (inactive). Moreover, under setting [1], the Z-AUC was determined as 0.343. For the same compound, the Z-AUC (measured here: PEO4 Z-AUC) was 0.192.

On to `C#CCN[C@@H]1CCc2ccccc21`, for which the Z-AUC was -0.484 (inactive). Also, the Z-AUC under setting [1] was -0.355. For the same compound, the Z-AUC (measured here: PEO4 Z-AUC) was -0.739.

With `CCOc1cc(N)c(Cl)cc1C(=O)NCC1CN(Cc2ccc(F)cc2)CCO1` (configuration not stated), the Z-AUC is 1.79 (inactive). Also, the Z-AUC under setting [1] was 1.17. Besides, the Z-AUC (measured here: PEO4 Z-AUC) was 1.21.

Regarding `CC1=NN(c2ccccc2)C(=O)C1`, the Z-AUC was 0.285 (inactive). Also, under setting [1], the Z-AUC stood at 0.838. Moreover, the Z-AUC (measured here: PEO4 Z-AUC) was 1.05.

As for `Nc1[nH]c(=O)ncc1F`, the Z-AUC is 1.66 (inactive). Under setting [1], the Z-AUC came to 1.6. Where the note is “measured here: PEO4 Z-AUC”, the Z-AUC was determined as 1.51.

For the origin of these results see PubChem BioAssay (NCATS).
